Measured values from PubChem BioAssay AID463173 (ICCB-Longwood Screening Facility, Harvard Medical School, 2010).
The whole screen tested about 52,000 compounds, of which about 4,300 (8.3%) were called active. The sample as a whole holds a higher share of actives than the screen did. Unmarked numbers belong to inactive results. Rule as the data show it: active = survival mostly below about 52% (no sharp cut-off); inactive = mostly above about 56%.

The compounds below were run on DeltatarO mutant (assay: S. aureus survival, RN4220 and DeltatarO strains – OD600, teichoic acid synthesis inhibitors, primary screen (AID 463173)). Settings: S. aureus RN4220 wild type/DeltatarO growth, OD600, 18 h, active compounds read low, screened at 18.75 µg/mL (by protocol).

Compound | survival
CCOc1ccc(N(C(C)C(=O)NCCSc2ccc(C)cc2)S(C)(=O)=O)cc1 (centres undefined) | 45%
CCc1ccc(-c2cn3c(n2)sc2cc(C(=O)NCCC4=CCCCC4)ccc23)cc1 | 70%
Oc1ccc(-c2cccc(-c3ccc(O)cc3)c2)cc1 | 27% (active)
O=C(NCCn1cc(SCc2ccccc2Cl)c2ccccc21)c1cccs1 | 57%
COc1ccc(-c2cn3nc(N4CCC(C(=O)NCc5ccc(F)cc5)CC4)sc3n2)cc1 | 88%
COc1ccc(CNC(=O)c2ccc(-c3nc(CSc4ccc(C)cc4)c(C)o3)cc2)c(OC)c1 | 6% (active)
CCOCCOC(=O)c1ccc(NC(=O)/C=C/c2ccc(OC)c(OC)c2)cc1 | 137%
O=C(c1ccccc1)N1CCN(S(=O)(=O)c2ccccc2)CC1 | 68%
CC(=O)c1ccc(NC(=O)c2cc(C3CC3)nc3c2c(C)nn3-c2ccc(C)cc2)cc1 | 46% (active)
Cc1cc(C)c(O)c(N)c1 | 39% (active)
CCSc1oc(-c2ccc(F)cc2)nc1S(=O)(=O)c1ccc(C)cc1 | 45%
Cc1ccc(-c2nc(NC(=O)CSc3cc(C)c4ccccc4n3)ns2)cc1 | 65%
Cc1nn(-c2ccc(N3CCCC3)nn2)c(C)c1CCC(=O)NCc1ccccc1F | 82%
CC(C)c1ccc(OC(=O)c2cc(-c3ccc4c(c3)OCCO4)on2)cc1 | 8% (active)
Cn1c(NCc2cccc(Cl)c2)nc2ccccc21 | 104%
CCc1ccccc1NC(=O)Nc1ccc2snnc2c1 | 41% (active)
CCc1ccccc1N1C(=O)N(CC(=O)c2ccc(Cl)cc2)c2ccccc2S1(=O)=O | 82%
COCCNc1nc2c(c(=O)n(C)c(=O)n2C)n1Cc1c(F)cccc1Cl | 57%
CCOC(=O)c1cnn(-c2ccc(C(=O)Nc3ccc(OC(F)(F)F)cc3)cc2)c1N | 124%
Oc1ccccc1-c1nc(-c2cccs2)c(-c2cccs2)[nH]1 | 0% (active)
Nc1ccc(N2CCOCC2)cc1C(F)(F)F | 80%
COc1ccccc1NC(=O)Cn1c(=O)n(Cc2ccc3c(c2)OCO3)c(=O)c2oc3ccccc3c21 | 77%
CCCNC(=O)N1c2ccc(F)cc2CCC1C (centres undefined) | 87%

Compound | survival
O=C(NCc1ccc(F)cc1Cl)c1cc(=O)[nH]c2ccc(S(=O)(=O)N3CCCCC3)cc12 | 102%
Cc1ccc(C)n1-c1nnc(N2CCCC(C(=O)NCc3ccc(F)cc3)C2)s1 (centres undefined) | 93%
Cc1ccc(Cl)cc1NC(=O)c1sc2nc(C)c(C)c(C)c2c1N | 75%
COc1cc(OC)c(NC(=O)Cn2cnc3nc4c(cc3c2=O)CCCC4)cc1Cl | -5% (active)
CCN(CC)S(=O)(=O)c1cccc2nsnc12 | 79%
Cc1ccc(OCCOCCn2c(-c3ccc(Cl)cc3)nc3ccccc3c2=O)cc1 | 39% (active)
COc1cc(OC)cc(C(=O)N2CCC(c3ccncc3)CC2)c1 | 89%
COc1ccc(S(=O)(=O)N(Cc2nc(-c3cccc(C)c3)no2)C2CCCCC2)cc1 | 57%
COc1ccccc1-c1cc(C(F)(F)F)nc(S(=O)(=O)CCCC(=O)Nc2ccc(F)cc2F)n1 | 67%
COc1ccc(-c2noc(-c3ccc(NC(C)c4ccccc4)c([N+](=O)[O-])c3)n2)cc1OC (centres undefined) | 65%
COc1cc(C(=O)NCc2ccc3c(c2)CCN3C(=O)c2ccncc2)cc(OC)c1OC | 101%
COc1ccc(C(=O)Nc2ccc(-c3nc4ncccc4o3)cc2C)cc1Br | 37% (active)
Cc1cccc(NC(=O)CC2Nc3ccccc3NC2=O)c1 (centres undefined) | 71%
Cc1ccc(OCCCn2c(-c3ccc(Cl)cc3)nc3ccccc3c2=O)cc1C | 58%
CCc1ccccc1N1C(=O)N(Cc2ccc(C#N)cc2)c2ccccc2S1(=O)=O | 120%
CCN1CC=C2C(C#N)=C(N)C(C#N)(C#N)C(c3ccc(OC)c4ccccc34)C2C1 (centres undefined) | 108%
CCOC(=O)c1ccccc1NC(=O)c1nn(C)c2c1COc1ccccc1-2 | 59%
COc1cc(C(=O)N(Cc2ccc(C(C)C)cc2)C2CCS(=O)(=O)C2)cc(OC)c1OC (centres undefined) | 46% (active)
Cc1cc(C)cc(NC(=O)c2cc(S(=O)(=O)N3CCc4ccccc43)cn2C)c1 | 63%
O=C(NCCCN1CCN(c2ccc(F)cc2)CC1)c1cc2c(Cl)nc3ccccc3c2s1 | 91%
CC(C)NC(=O)Cn1c(SCC(=O)N2CCc3ccccc32)nc2ccccc21 | 97%
COc1cccc(-n2c(=O)c3c(C)c(C(=O)N(C)C)sc3n(Cc3ccc(F)cc3Cl)c2=O)c1 | 92%
CN1C(C(=O)c2ccccc2)=C(OC(=O)c2ccc(Br)cc2)c2ccccc2S1(=O)=O | 123%

Compound | survival
Cc1ccc(SCC(=O)Nc2ccc3oc(-c4ccccc4C)nc3c2)cc1 | 50%
CCOc1ccc(CCNC(=O)c2oc(=O)c3ccccc3c2-c2ccc(C)cc2)cc1OCC | 70%
CCOC(=O)N1CCN(Cc2nc3cc(NC(=O)c4ccc([N+](=O)[O-])cc4)ccc3n2C(C)C)CC1 | 75%
Cc1ccc(NC(=O)c2ccc(NC(=O)N3CCSc4ncccc43)cc2)c(Cl)c1 | 64%
CC(C)(C)c1ccc(NC(=O)CSc2nnc3scc(-c4ccccc4)n23)cc1 | 41% (active)
COc1ccc(CC(=O)Nc2cc(-c3cn4cccnc4n3)ccc2OC)cc1 | 91%
CC(C(=O)Nc1ccccc1)n1nnc2sc3c(c2c1=O)CCCC3 (centres undefined) | 61%
COc1ccc(C2C=C(c3ccc(F)cc3)Nc3nc(-c4ccc(Cl)cc4)nn32)cc1 (centres undefined) | 104%
COc1cccc(C2=CC(c3cc(Br)ccc3F)n3nnnc3N2)c1 (centres undefined) | -2% (active)
CCc1ccccc1N(CC)C(=O)c1c(C)oc2ncnc(N3CCOCC3)c12 | 96%
O=C(Cn1cc(SCc2ccc(C(F)(F)F)cc2)c2ccccc21)N1CCCC1 | 55%
O=C(NCCSCc1ccccc1)C1CCN(S(=O)(=O)Cc2ccccc2)CC1 | 66%
COc1ccc(N(Cc2ccccc2)C(=O)c2nc(SC)ncc2Cl)cc1 | 99%
CC1=C(C(=O)Nc2cccnc2)C(c2ccccc2Cl)n2nc(-c3ccccc3)nc2N1 (centres undefined) | 74%
CCOC(=O)C1CCCN(c2ncnc3c2nnn3C)C1 (centres undefined) | 117%
Cc1ccc(OCC(=O)Nc2ccc(Cl)c(-c3nc4ccccc4[nH]3)c2)cc1C | 43% (active)
Cc1ccc2c(c1)N(CC(=O)Nc1ccccc1C(F)(F)F)C(=O)c1cccnc1O2 | 100%
Cc1cc(Cl)ccc1NC(=O)CSc1nc2c(c(=O)[nH]1)CCC2 | 80%
CCCCOc1ccc(CNC(=O)C2COc3ccc(OC)cc3C2)cc1 (centres undefined) | 94%
CCc1cccc(NC(=O)CSc2ncc3c(n2)-c2ccccc2N(Cc2ccccc2C)S3(=O)=O)c1 | 8% (active)
Cc1ccc(C(=O)C2=C(O)C(=O)N(CCc3ccccc3)C2c2ccncc2)o1 (centres undefined) | 103%
CC1CCN(c2oc(-c3cccs3)nc2S(=O)(=O)c2ccc(Cl)cc2)CC1 | 17% (active)
CC(=O)c1ccc(NS(=O)(=O)c2c(C)nc3scc(C)n3c2=O)cc1 | 88%

Compound | survival
COc1cccc(C2=C(C(C)=O)Sc3nnc(C4CCCCC4)n3N2C(C)=O)c1 | 81%
CCOC(=O)c1cccc(NC(=O)N2CC=C(c3c[nH]c4ccccc34)CC2)c1 | 83%
CCc1ccc2oc(-c3cccc(NC(=O)COc4ccccc4Cl)c3)nc2c1 | 57%
O=C(NCCc1ccccc1)c1cc(Sc2cccc(Cl)c2)nc2ccccc12 | 88%
O=C(Cn1ccc2cc(S(=O)(=O)N3CCCC3)ccc21)NCc1ccc(Cl)cc1 | 84%
COc1ccc(NC(=O)N2CCN3CCCCC3C2)cc1OC (centres undefined) | 99%
O=C(Nc1nnc(S(=O)(=O)N2CCCCCC2)s1)c1ccc(Br)cc1 | 60%
Cc1cc(C)c2oc(-c3ccc(NC(=O)c4cc(Br)ccc4Cl)cc3)nc2c1 | 89%
COc1ccc(CCNC(=O)c2cn(C)c3ccc(S(=O)(=O)N(C)C)cc3c2=O)cc1OC | 84%
COc1ccccc1N1CCN(C(=O)c2c(C)oc3ncn(CC(C)C)c(=O)c23)CC1 | 76%
Cc1cccc(C(=O)NC(c2n[nH]c(=S)n2C)C(C)C)c1 (centres undefined) | 111%
COc1cc(NC(=O)CSc2nc(-c3ccco3)cc(C(F)(F)F)n2)cc(OC)c1OC | 54%
Nc1cc(=O)[nH]c(=S)n1-c1ccccc1 | 99%
O=C(c1noc2c1CCCCC2)N1CCN(c2ccc(Cl)cc2)CC1 | 98%
Cc1cccc(OCc2nc(CC(=O)Nc3ccc(C)c(C)c3)cs2)c1 | 85%
COc1ccccc1C(=O)NCC(c1ccc(N(C)C)cc1)N1CCc2ccccc21 (centres undefined) | 46% (active)
Cc1ccc2cc(CN(Cc3cccnc3)C(=O)c3cccnc3)c(=O)[nH]c2c1 | 106%
Cc1cccc(N2CCN(C(=O)C3CCN(S(=O)(=O)c4c(C)noc4C)CC3)CC2C)c1 (centres undefined) | 100%
CCN(CCCNC(=O)c1cc2cc3cc(C)ccc3nc2s1)c1cccc(C)c1 | 102%
COc1cc2c(cc1OC)C(c1ccc(Cl)cc1)N(c1ccc(C)c(F)c1)C(=O)C2 (centres undefined) | 42% (active)
